From the supplement of paper PMC4723716

System: Plasmodium falciparum NF54 gametocytes
Assay: viability index relative to DMSO control (fraction); higher = less gametocyte killing
Settings: 12.5 µM, incubation time: 72 h
Method in brief: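 P. falciparum NF54 gametocytes at stages I–V were treated with compound at 12.5 µM for 72 hr at 37°C under low oxygen in serum-containing medium (0.50% gametocytemia, 1.25% hematocrit), then stained with MitoTracker Red CMXRos and imaged in serum-free medium containing 500 nM dye. The viability index is the gametocyte particle count divided by the plate mean of solvent-only wells.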

[1] = gametocyte stage: Stage I viability index
[2] = gametocyte stage: Stage II viability index
[3] = gametocyte stage: Stage III viability index
[4] = gametocyte stage: Stage IV viability index
[5] = gametocyte stage: Stage V viability index

Compound	viability index [1]	viability index [2]	viability index [3]	viability index [4]	viability index [5]
CCCOCc1cc(CN2CCN(c3cccc(Cl)c3)CC2)c(O)c2ncccc12	0.00962	0.0225	0.0244	0.0127	0
COc1ccccc1N1C(=N)SC(=Cc2ccc(OCc3ccccc3F)cc2)C1=O	0.669	0.654	0.661	0.563	0.403
COc1ccc(Nc2cc(C)nc(NCc3ccccc3)n2)cc1	0.0594	0.319	0.487	0.589	0.481
c1ccc(-c2ccc(-c3nc4ccccc4[nH]3)cc2)cc1	0.527	0.768	0.867	0.784	0.967
CCCCCCC(O)(c1ccc(F)cc1)C(CN1CCOCC1)c1ccccc1 (stereo not given)	0.871	0.694	0.879	0.93	0.831
CCOc1cc(Br)c(C(C)NC(=O)c2cccc(OC)c2)cc1OCC (stereo not given)	0.465	0.412	0.58	0.748	0.648
Cc1cccc(Nc2nc(N)c3ccccc3n2)c1	0.0785	0.635	0.948	0.854	0.692
O=C(Nc1ccc(Cl)c(Cl)c1)Nc1ccc(Cl)c(Cl)c1	0.0437	0.0241	0.0353	0.0918	0.104
COc1ccc(CNC2CCN(c3ccc(NC(=O)c4cccc(Cl)c4)cc3)CC2)cc1OC	0.0586	0.532	0.652	0.79	0.758
COc1cccc(Cn2c(Oc3ccccc3)nc3c2c(=O)n(C)c(=O)n3C)c1	0.892	0.853	0.993	1.06	1.16
CCOc1cc(Cl)c(C(C)NC(=O)c2ccccc2)cc1OCC (stereo not given)	0.728	0.781	0.819	1.03	0.901
COc1ccc(-c2cc(=O)oc3c4c(ccc23)OCN(Cc2ccc(F)cc2)C4)cc1	0.0192	0.0833	0.406	0.516	0.545
COc1cccc(NC(=O)[C@H](C(C)C)n2c(=O)[nH]c3ccccc3c2=O)c1	0.0552	0.0213	0.0736	0.286	0.341
CCOC(=O)C1=C(C)N=c2sc(=Cc3cc(Cl)ccc3O)c(=O)n2C1c1ccc(OC)cc1 (stereo not given)	0.0559	0.0966	0.137	0.171	0.416
CCOC(=O)c1cnc2ccc(OC)cc2c1NCc1ccccc1	0.309	0.535	0.991	0.835	0.87
COc1cccc(-c2nn(C)c3sc(C(=O)NCCN4CCN(c5ccccc5F)CC4)cc23)c1	0.0431	0.436	0.777	0.836	0.835
O=C1c2ccc3c4c(ccc(c24)C(=O)N1CCCCO)C(=O)N(CCCCO)C3=O	0.364	0.261	0.204	0.168	0.182
COc1ccc(-c2nc3cc(Cc4ccc5[nH]c(-c6ccc(OC)cc6)nc5c4)ccc3[nH]2)cc1	0.0276	0.441	0.864	0.809	0.538
CCCCCCn1c(=N)n(CC(O)COc2cccc(C)c2)c2ccccc21 (stereo not given)	0.0787	0.0425	0.0828	0.149	0.0779
CN(C)CCNc1cc(-c2ccccc2)nc2ccccc12	0.685	0.795	0.924	0.883	0.727
CC(=O)c1ccc(NC(=O)CSc2nc(-c3ccccc3Cl)ns2)cc1	0.102	0.308	0.308	0.62	0.584
COc1cc2c3cc1Oc1c(OC)c(OC)cc4c1C(Cc1ccc(O)c(c1)Oc1ccc(cc1)CC3N(C)CC2)N(C)CC4 (stereo not given)	0.25	0.465	0.592	0.528	0.468
OC1=C2C(=Nc3ccccc3SC2c2ccc(Br)cc2)c2ccccc21 (stereo not given)	0.755	0.751	1.04	0.801	0.857
CCCc1c(C)nc2ccc(Br)cc2c1O	0.777	0.706	0.893	0.965	0.753
COc1ccc(-c2cc3c(nn2)-c2ccccc2C3=O)cc1	0.713	0.675	0.735	0.693	1
CCCn1c(=N)c(C(=O)NC2CCCCC2)cc2c(=O)n3cccc(C)c3nc21	0.45	0.612	1.06	0.981	0.805
Cc1sc2ncnc(Sc3nc4ccccc4[nH]3)c2c1C	0.0276	0.0135	0.0354	0.0821	0.0659

Compound	viability index [1]	viability index [2]	viability index [3]	viability index [4]	viability index [5]
COc1ccc(C=C2SC(Nc3ccccc3)=NC2=O)cc1	1.03	0.768	0.663	0.791	0.727
COc1ccc(NC(=O)C2c3ccccc3C(=O)N(CC(C)C)C2c2cccs2)cc1 (stereo not given)	0.0343	0.0087	0.0354	0.216	0.0549
CCOc1c(Br)cc(C2C(C(=O)OC)=CN(C)C=C2C(=O)OC)cc1OC	0.344	0.243	0.353	0.38	0.649
CCc1ccc(CNCC(O)c2ccccc2)cc1 (stereo not given)	0.042	0.177	0.649	0.703	0.506
CC(C)(C)CC(C)(C)NCC(O)COc1ccc(Cl)cc1Cl (stereo not given)	0.0309	0.0309	0.0665	0.188	0.11
O=C(NCC1Cc2cccc(-c3ccncc3)c2O1)c1csc2c1CCCC2 (stereo not given)	1.09	1.09	0.945	1.04	1.11
CCOC(=O)C1=C(C)N=c2sc(=Cc3ccccc3O)c(=O)n2C1c1ccc(OC)c2ccccc12 (stereo not given)	0.0358	0.06	0.197	0.468	0.481
FC(F)(F)c1cccc(Nc2nc3ccccc3nc2Nc2cccc(C(F)(F)F)c2)c1	0.0175	0.0233	0.0149	0.00633	0.0649
COc1ccc(CN2CCCC(C(=O)c3ccc(C(F)(F)F)cc3)C2)c(O)c1 (stereo not given)	0.049	0.0866	0.365	0.554	0.779
CCCc1c(C)nc2ccccc2c1O	0.634	0.705	0.844	0.72	1.02
COc1cc(C(=O)Nc2nc3c(cc4c5c(cccc53)CC4)s2)cc(OC)c1OC	0.18	0.5	1.04	0.775	0.818
Cc1ccccc1OCCSc1nc2ccc(NC(=O)c3ccccc3)cc2s1	0.83	0.863	0.944	0.835	0.922
OC(CNC1CCCCC1)Cn1c2ccc(I)cc2c2cc(I)ccc21 (stereo not given)	0.116	0.0916	0.122	0.168	0.13
CCN(CC)c1ccc(NC(=O)c2cccs2)cc1	0.716	0.659	0.758	0.936	1.04
Oc1ccccc1CNCC12CC3CC(CC(C3)C1)C2	0.274	0.297	0.638	0.818	0.769
O=C(Cc1ccccc1)NC(c1ccc(Cl)cc1)c1c(O)ccc2ccccc12 (stereo not given)	0.0691	0.316	0.631	0.604	0.857
CC1CCN(Cc2c(O)ccc3cc(-c4nc5ccccc5s4)c(=O)oc23)CC1	0.706	0.705	0.925	0.864	1
CCCCNc1nc(NC(C)(C)C)nc(NC(C)(C)C)n1	0.0157	0.0425	0.223	0.117	0.0649
O=C(NC(c1ccccc1)c1ccc2cccnc2c1O)c1ccccc1 (stereo not given)	0.00552	0.029	0.0453	0.103	0.0769
COc1ccc(C(=O)C2CC2c2ccc(Cl)cc2)cc1 (stereo not given)	1.01	0.968	1.03	0.93	0.558
CCN(CC)CCn1c(=N)n(CC(O)c2ccc(Cl)c(Cl)c2)c2ccccc21 (stereo not given)	0.00552	0.057	0.0608	0.0851	0.121
COc1ccccc1C(=O)ON=C(N)Cc1cccc2ccccc12	0.0446	0.121	0.299	0.373	0.195
O=C1C2=C(Nc3ccccc3SC2c2ccccc2)c2ccccc21 (stereo not given)	0.678	0.794	0.742	0.623	0.662
Cc1ccc(Cn2c(N3CCC(C(=O)NCc4cccs4)CC3)nc3ccccc32)cc1	0.593	0.289	0.545	0.544	0.308
COc1ccc(-c2nc(N3CCN(C(=O)C4CCCCC4)CC3)c3c4c(sc3n2)CCCC4)cc1	1.05	0.922	1.06	0.915	0.779
COCCN(C(=O)Cc1cccs1)C(C(=O)NCc1ccc(OC)cc1)c1ccc(C(C)C)cc1 (stereo not given)	0.846	0.801	1.18	1.11	0.967
